# Measured values taken from the supplement of paper PMC3334620.
# The full ranking holds about 33,000 sequences; the median of “E-score (-0.5 to 0.5)” is about -0.011, and the highest 2% start at about 0.28. Many of the other results were omitted from the sample, so the highest values are more common in it than they were.
# Target: T1, Gcr1 (UniProt P07261)
# T1 sequence: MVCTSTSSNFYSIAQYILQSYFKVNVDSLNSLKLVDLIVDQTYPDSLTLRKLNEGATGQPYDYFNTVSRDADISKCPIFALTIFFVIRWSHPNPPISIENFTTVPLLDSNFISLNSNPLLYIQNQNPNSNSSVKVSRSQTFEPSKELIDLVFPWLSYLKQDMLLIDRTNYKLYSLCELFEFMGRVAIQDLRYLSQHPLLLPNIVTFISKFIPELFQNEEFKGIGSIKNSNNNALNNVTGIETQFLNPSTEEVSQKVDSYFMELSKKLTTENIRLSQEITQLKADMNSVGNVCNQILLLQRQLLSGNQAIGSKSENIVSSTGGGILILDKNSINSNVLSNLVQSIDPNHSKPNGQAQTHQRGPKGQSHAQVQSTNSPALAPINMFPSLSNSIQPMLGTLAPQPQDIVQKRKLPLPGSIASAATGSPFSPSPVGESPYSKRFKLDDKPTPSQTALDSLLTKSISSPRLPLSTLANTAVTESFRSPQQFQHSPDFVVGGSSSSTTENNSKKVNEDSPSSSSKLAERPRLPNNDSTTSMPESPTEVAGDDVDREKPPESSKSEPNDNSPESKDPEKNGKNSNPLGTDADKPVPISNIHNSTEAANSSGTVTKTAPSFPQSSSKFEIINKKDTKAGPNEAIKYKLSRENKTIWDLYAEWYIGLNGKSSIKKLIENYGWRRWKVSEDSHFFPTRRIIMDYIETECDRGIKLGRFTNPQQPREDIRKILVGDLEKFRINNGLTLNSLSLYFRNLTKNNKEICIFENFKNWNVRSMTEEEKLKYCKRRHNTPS
# Assay: PBM E-score (8-mer binding enrichment) (E-score (-0.5 to 0.5)); higher = stronger / more preferred TF binding
# Conditions: protein concentration: 100 nM; construct: GST-full length
# Procedure: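 Universal 'all 10-mer' protein binding microarrays (Agilent AMADID 015681) probed with GST-tagged S. cerevisiae TFs (full-length or DBD) made by in vitro transcription/translation (PURExpress), about 100-200 nM. Bound TF was detected with fluorescent anti-GST. Each ungapped 8-mer (which stands for itself and its reverse complement) is scored by the PBM enrichment score (E-score), a modified Wilcoxon-Mann-Whitney statistic from -0.5 to +0.5, computed with the Universal PBM Analysis Suite. Scale: above 0.35 generally sequence-specific binding.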
row,Sequence,PBM E-score
1,CCGGATCC,0.279
2,ATTCAGGG,0.123
3,ACCGACGC,-0.0878
4,CCCAAATC,0.238
5,ATATCCTC,-0.118
6,CCTATTGC,-0.0151
7,CAACATTG,-0.0426
8,CGTCCAAG,-0.0458
9,GCGCAGAC,-0.167
10,ATGGAATA,0.0994
11,ATTTAGGG,0.196
12,GAGGAATA,-0.146
13,ACTGGAAT,0.415
14,TACCGTAA,0.0593
15,ACACGCCA,-0.163
16,AGACGGAG,-0.0738
17,CATTAAAA,0.306
18,AGACGCTG,0.254
19,CAAGCTAA,-0.177
20,GATTCCTA,0.439
21,AAAATAGT,0.0219
22,GAAGCTAC,0.323
23,ACCAGCCT,0.0001
24,GATCCCCC,0.176
25,CAGGCCAG,-0.207

row,Sequence,PBM E-score
1,AGCTCGCG,-0.0019
2,GGGAGCCA,0.387
3,GGGGACCA,0.194
4,CCGGCATC,0.38
5,AAGGTTGT,0.0394
6,ATTCCAGG,0.097
7,CGTGGGCC,-0.23
8,GATACTGC,-0.205
9,TAAAGGTA,-0.0155
10,ACGAGCAC,-0.0665
11,CGAATGGC,0.137
12,AACGTCTT,0.158
13,AAAGGGTT,-0.0414
14,TAGAACCA,0.0906
15,GAAGTCAA,0.297
16,ATTTGCAC,0.0134
17,ACATACTG,0.0904
18,ATAAGTGA,-0.119
19,AGATTCCG,0.284
20,AAAACTGG,0.254
21,CACAGCCC,-0.232
22,AAACAGAG,-0.244
23,GGGATAAC,0.0951
24,GCAGGCCC,-0.133
25,AGGCACTG,-0.0493

row,Sequence,PBM E-score
1,ATGGTTCC,0.0654
2,AAAATTGG,0.316
3,AAAAGTAG,0.295
4,GGCAACCA,0.374
5,AAGCTGCC,0.347
6,ATCAGCCG,-0.264
7,GCACGCCA,-0.0682
8,GTCGGGGA,0.102
9,AGATTCCT,0.399
10,ATGAAGCC,0.145
11,TGTTCAAA,-0.014
12,AGAACCCA,0.234
13,GGATCCCC,0.362
14,CGATTCCG,-0.0838
15,CGAACACC,-0.135
16,AACCAACA,0.0425
17,AATAACGT,0.00611
18,ACGGCACC,0.142
19,GCAGCCAA,0.395
20,TGCACCCA,0.151
21,GTGTCCAA,0.0511
22,TACCAGAA,0.34
23,AGGTTTTC,0.0618
24,GAGGCTGC,0.253
25,GAGTTCCA,0.123

row,Sequence,PBM E-score
1,AGGATTCA,-0.164
2,AACATCGC,-0.031
3,GCAGATAC,0.0819
4,GCTTCTAC,0.301
5,AATAGACG,0.286
6,AGTGTCAG,-0.142
7,AGAACCGG,0.214
8,GCGTTCAC,0.00885
9,CGGCACCA,0.245
10,GTTCTAAA,0.0776
11,AGGCGCCT,0.321
12,CCGCATCA,0.103
13,ACGGCACG,-0.0602
14,AGGACGCG,0.283
15,CCATCCGA,-0.0665
16,AGTGGACC,-0.0505
17,ACACTGAG,-0.126
18,CGACTCGA,-0.0795
19,CCTGGGCA,-0.022
20,AGGCGCTA,0.0978
21,GACACCTA,0.0961
22,ACGCCATG,-0.0676
23,AACATCCG,0.164
24,CCCCGTTC,-0.082
25,AGGCCGCA,-0.0993

row,Sequence,PBM E-score
1,CGACTGTC,-0.252
2,AATGGGAA,0.132
3,CCTTCTCA,-0.156
4,CCCGGATC,0.256
5,GGATCCAC,0.302
6,ACGTCCAA,0.00712
7,AATTTTTG,0.1
8,AAAGCTGC,-0.123
9,GAACCCCA,0.344
10,CCGAACTC,-0.0172
11,AAATTTTG,0.088
12,TTAACCAA,-0.0373
13,AGTGGAAA,0.0918
14,CATAGGCA,0.0323
15,CAAGCCTC,-0.0336
16,GAAAGAGA,-0.038
17,CTGGTTGC,0.288
18,ATAGAGGG,0.137
19,CTGGATGC,0.425
20,TATCTCGA,-0.115
21,GAAGCCAC,0.417
22,ACTACAAC,0.0309
23,GAGTTCAC,-0.0309
24,CCACTACC,0.125
25,AAAGCCCA,-0.0697

row,Sequence,PBM E-score
1,ACAGCAGT,-0.0218
2,CCGCTCAG,0.0454
3,ACGGTTGC,-0.264
4,ACAGCTTC,0.345
5,AGGCAGCG,0.0171
6,CCGTCTAA,0.0045
7,AACTTCGG,-0.0312
8,ACAGATTC,0.176
9,AGGAAGAG,-0.0854
10,CCGCAAAA,0.0921
11,GTGCCCCA,-0.0431
12,GTTCCTTA,0.0517
13,AGGGAACC,0.203
14,GCTAGCAC,-0.0767
15,CGAGCCTC,-0.0914
16,GAGCATCC,0.398
17,ACCCAGGT,0.0419
18,ATGATTCA,-0.105
19,ACTCTCTC,-0.288
20,ATCTTCGC,-0.0394
21,TCCAGAAA,0.304
22,CGTGGAAG,0.0771
23,GTGGTAGA,-0.166
24,CGTTCTAG,0.0647
25,AGAGGAAG,0.385

row,Sequence,PBM E-score
1,GATGCTAC,0.338
2,GGCGCCTA,0.385
3,AGTTGCAA,-0.105
4,TCGTTTCA,0.077
5,CGGAACGA,0.0962
6,CCATTCCC,-0.0773
7,CCTGCCTA,0.00507
8,CAAGCAGC,0.324
9,TCTAGGAA,0.105
10,GAGTGATA,-0.122
11,CACATCCA,0.0944
12,CCAGCCAA,-0.11
13,CCCTGTAG,0.107
14,CGAGCTTC,0.371
15,ACGGAGCT,-0.175
16,GCCGAATA,0.2
17,TCCAAAGA,0.0425
18,TTATGGAA,0.163
19,AGGGATCA,-0.054
20,AGGGTTCA,-0.118
21,AACCAGAA,0.281
22,ACGCAACC,0.121
